# From PubChem BioAssay (EPA / NIEHS)
# Inconclusive results are not listed. The source made the active and inactive calls. Rule for the calls, unless noted: active = hit-call score of the fitted dose curve at least 0.9, where 1 is the maximum; inconclusive = response in the unintended direction; inactive = score below 0.9.
# Legend:
# [1] = target: bovine Estrogen Receptor (ER), ESR1 (gene 407238) (UniProt P49884); assay: NVS_NR_bER: NovaScreen (NVS) Nuclear Receptor Binding Assay for bovine Estrogen Receptor (ER) (AID 2283345);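 note: actives lower the bound radioligand count which means they displace the ER ligand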
# In short: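 Displacement of a radioligand from estrogen receptor in bovine uterine membrane preparations; scintillation signal taken at 18 hours, DMSO as baseline. Single-concentration duplicates (25 uM) preceded concentration-response follow-up of actives.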
# [2] = TOX21_p53_BLA_p2_viability: Viability Assessment in the Tox21 HCT-116 p53 Agonism Beta-lactamase Assay, Phase 2 (AID 2283591);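 note: compound exposure lasted 16 h at 37 °C; actives lower the ATP signal meaning cytotoxicity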
# In short: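 HCT116 p53-bla cells, 4000/well, dosed after 5 h plating (217-fold dilution of DMSO stocks) and incubated 16 h at 37C. Viability taken as cellular ATP by CellTiter-Glo luminescence after 30 min RT; signal loss marks cytotoxicity.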
# [3] = target: Cellular tumor antigen p53 (Homo sapiens) (UniProt P04637); assay: TOX21_p53_BLA_p2_ratio: Tox21 HCT-116 p53 Agonism Beta-lactamase Assay, Ratio, Phase 2 (AID 2283592)
# In short: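 HCT116 p53-bla; 4000 cells/well; 5 h pre-incubation; cpd in DMSO, 217-fold dilution; 16 h 37C/5% CO2; CCF4-AM 2 h RT; Ex 405, Em 460/530 ratio; DMSO = baseline; positive fitting direction.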
# [4] = TOX21_p53_BLA_p3_viability: Viability Assessment in the Tox21 HCT-116 p53 Agonism Beta-lactamase Assay, Phase 3 (AID 2283593);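 note: cells exposed to compound for 16 h before reading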
# In short: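 HCT116 cells, 4000/well, dosed 5 h after plating by pin transfer (217-fold dilution from DMSO stock) and incubated 16 h at 37C, 5% CO2. Viability read as ATP luminescence with CellTiter-Glo after 30 min at room temperature.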
# [5] = target: Cellular tumor antigen p53 (Homo sapiens) (UniProt P04637); assay: TOX21_p53_BLA_p3_ratio: Tox21 HCT-116 p53 Agonism Beta-lactamase Assay, Ratio, Phase 3 (AID 2283596)
# In short: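 HCT116 p53-bla cells (4000/well) given compound in DMSO (217-fold dilution) after 5 h, incubated 16 h at 37C. CCF4-AM substrate 2 h at room temperature; 460/530 nm emission ratio, gain fitted against DMSO.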
# [6] = TOX21_p53_BLA_p4_viability: Viability Assessment in the Tox21 HCT-116 p53 Agonism Beta-lactamase Assay, Phase 4 (AID 2283597);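 note: hits lower the luminescence signal meaning cytotoxicity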
# In short: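 Cells plated, 5 h pre-incubation; DMSO compounds pinned (217-fold dilution); 16 h, 37C/5% CO2; CCF4-AM 2 h RT; CellTiter-Glo 30 min RT; luminescence read.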
# [7] = target: Cellular tumor antigen p53 (Homo sapiens) (UniProt P04637); assay: TOX21_p53_BLA_p5_ratio: Tox21 HCT-116 p53 Agonism Beta-lactamase Assay, Ratio, Phase 5 (AID 2283599)
# In short: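 HCT-116 p53-bla cells (4000/well) plated 5 h, dosed with compound (217-fold DMSO dilution) for 16 h at 37 C; CCF4-AM substrate 2 h at room temperature. Activity is the 460/530 nm emission ratio (405 nm excitation), fitted in gain-of-signal direction versus DMSO.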
# [8] = TOX21_p53_BLA_p5_viability: Viability Assessment in the Tox21 HCT-116 p53 Agonism Beta-lactamase Assay, Phase 5 (AID 2283600)
# In short: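 4000 cells/well; 5 h pre-incubation; DMSO compounds pin-transferred, 217-fold dilution; 16 h, 37C/5% CO2; CCF4-AM 2 h RT; CellTiter-Glo 30 min RT; luminescence.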
# [9] = target: Cellular tumor antigen p53 (Homo sapiens) (UniProt P04637); assay: TOX21_p53_BLA_p4_ratio: Tox21 HCT-116 p53 Agonism Beta-lactamase Assay, Ratio, Phase 4 (AID 2283601)
# In short: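 HCT-116 p53 beta-lactamase reporter cells (4000/well) preincubated 5 h, then compound (217-fold dilution of DMSO stock) for 16 h at 37C. CCF4-AM substrate added 2 h at room temperature; 460/530 nm emission ratio fitted upward versus DMSO.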
# [10] = target: Norway rat Vesicular Monoamine Transporter (VMAT2), neurotransmitter transporter, Slc18a2 (gene 25549) (UniProt Q01827); assay: NVS_TR_rVMAT2: NovaScreen (NVS) Transporter Assay for Norway rat Vesicular Monoamine Transporter (VMAT2), neurotransmitter transporter (AID 2283376);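 note: actives lower the bound radioligand signal below the DMSO level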
# In short: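 Radioligand displacement binding on rat forebrain tissue preparation, filter-based scintillation read-out 1 hour after dosing. Primary screen in duplicate at 25 uM, then concentration series for actives; loss of signal versus DMSO.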
# [11] = target: Bile acid receptor (Homo sapiens) (UniProt Q96RI1); assay: NVS_NR_hFXR_Agonist: NovaScreen (NVS) Nuclear Receptor Binding Assay for human Farnesoid X Receptor Agonism (FXR) (AID 2283347)
# In short: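 Cell-free TR-FRET binding assay with extracted human FXR protein, agonist format, read 1 h after dosing. Primary screen at 25 uM single concentration in duplicate, actives retested in concentration series; gain of signal versus DMSO.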
# [12] = target: Voltage-dependent N-type calcium channel subunit alpha-1B (Rattus norvegicus) (UniProt Q02294); assay: NVS_IC_rCaChN: NovaScreen (NVS) Ion Channel Assay for rat Calcium Channel, Type N (CaChN) (AID 2283317)
# [13] = target: rat Oxytocin Receptor (OXT), Oxtr (gene 25342) (UniProt P70536); assay: NVS_GPCR_rOXT: NovaScreen (NVS) G Protein-Coupled Receptor Assay for rat Oxytocin Receptor (OXT) (AID 2283330)
# In short: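 Radioligand displacement on rat uterine membranes, 1 h incubation, filter-based scintillation counting. Chemicals were screened in duplicate at 25 uM, and those passing threshold were retested in concentration-response up to 50 uM. Loss of binding was fitted versus DMSO.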
# [14] = CCTE_Harrill_HTTr_Apoptosis_MCF7: CCTE's 6-hour Apoptosis Assessment for the High-Throughput Transcriptomics (HTTr) Platform, in MCF-7 cells cultured in DMEM + 10% fetal bovine serum, Harrill Lab (AID 2284011; active = hit-call score of the fitted dose curve at least 0.9, where 1 is the maximum; inactive = score below 0.9)
# In short: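 MCF-7 (DMEM + 10% FBS), 384-well; 8-pt dilution series, 6 h chemical exposure; caspase-3/7 activation via CellEvent Caspase 3/7 Green, HCI; bidirectional fit vs DMSO.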
# [15] = CCTE_Harrill_HTTr_CellCount_MCF7: CCTE's Cell Proliferation Assessment for the High-Throughput Transcriptomics (HTTr) Platform, Harrill Lab (AID 2284012);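 note: cells exposed to compound for six hours; intended direction is loss of nuclei count meaning fewer cells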
# In short: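 MCF-7 cells were exposed for 6 h to an eight-point dilution series; Hoechst-labeled nuclei were counted by high content imaging. Curves were fitted bidirectionally against DMSO as negative control and baseline, with signal loss indicating reduced cell count.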
# Chain of bovine Estrogen Receptor (ER), ESR1 (gene 407238) (P49884 whole entry, looked up): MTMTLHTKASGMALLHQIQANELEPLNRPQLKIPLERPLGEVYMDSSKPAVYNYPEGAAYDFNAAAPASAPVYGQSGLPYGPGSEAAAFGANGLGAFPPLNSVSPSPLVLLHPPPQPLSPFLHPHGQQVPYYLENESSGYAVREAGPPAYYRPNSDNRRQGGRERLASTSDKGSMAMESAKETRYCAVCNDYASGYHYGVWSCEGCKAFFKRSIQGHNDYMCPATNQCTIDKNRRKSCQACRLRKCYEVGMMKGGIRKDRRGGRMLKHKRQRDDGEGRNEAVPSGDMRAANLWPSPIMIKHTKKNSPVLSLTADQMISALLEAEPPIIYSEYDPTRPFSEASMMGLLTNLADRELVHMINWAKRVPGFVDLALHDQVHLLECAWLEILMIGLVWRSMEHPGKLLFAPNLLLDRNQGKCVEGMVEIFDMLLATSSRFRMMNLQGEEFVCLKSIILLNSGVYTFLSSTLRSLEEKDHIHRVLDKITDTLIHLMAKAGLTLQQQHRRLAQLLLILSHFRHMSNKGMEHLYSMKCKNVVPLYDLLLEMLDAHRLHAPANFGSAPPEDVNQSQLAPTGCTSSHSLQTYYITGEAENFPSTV
# Chain of Bile acid receptor (Homo sapiens) (Q96RI1 whole entry, looked up): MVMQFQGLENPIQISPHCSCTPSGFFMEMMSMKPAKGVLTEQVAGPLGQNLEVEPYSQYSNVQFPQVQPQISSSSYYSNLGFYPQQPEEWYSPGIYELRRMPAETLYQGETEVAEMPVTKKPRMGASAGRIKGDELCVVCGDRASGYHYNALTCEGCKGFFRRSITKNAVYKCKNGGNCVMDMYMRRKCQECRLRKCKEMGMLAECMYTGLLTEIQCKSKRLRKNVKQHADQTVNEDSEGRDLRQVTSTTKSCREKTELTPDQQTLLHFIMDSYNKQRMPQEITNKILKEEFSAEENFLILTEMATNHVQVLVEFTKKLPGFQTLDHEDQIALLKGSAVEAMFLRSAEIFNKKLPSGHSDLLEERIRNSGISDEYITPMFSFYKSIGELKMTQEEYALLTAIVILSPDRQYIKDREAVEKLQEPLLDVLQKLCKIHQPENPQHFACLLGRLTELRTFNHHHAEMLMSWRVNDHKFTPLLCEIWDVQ
# Chain of Cellular tumor antigen p53 (Homo sapiens) (P04637 whole entry, looked up): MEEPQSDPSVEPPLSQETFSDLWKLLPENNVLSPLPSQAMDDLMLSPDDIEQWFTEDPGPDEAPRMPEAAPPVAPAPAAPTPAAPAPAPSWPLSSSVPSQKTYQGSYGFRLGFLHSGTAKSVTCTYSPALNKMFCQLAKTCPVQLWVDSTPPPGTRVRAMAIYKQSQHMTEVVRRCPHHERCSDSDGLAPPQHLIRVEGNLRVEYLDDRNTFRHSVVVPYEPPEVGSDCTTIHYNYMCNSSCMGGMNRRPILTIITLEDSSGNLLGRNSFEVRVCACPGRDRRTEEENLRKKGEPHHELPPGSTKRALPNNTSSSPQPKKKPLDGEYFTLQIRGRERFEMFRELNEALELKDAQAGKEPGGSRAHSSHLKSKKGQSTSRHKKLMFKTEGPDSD
# Chain of Norway rat Vesicular Monoamine Transporter (VMAT2), neurotransmitter transporter, Slc18a2 (gene 25549) (Q01827 whole entry, looked up): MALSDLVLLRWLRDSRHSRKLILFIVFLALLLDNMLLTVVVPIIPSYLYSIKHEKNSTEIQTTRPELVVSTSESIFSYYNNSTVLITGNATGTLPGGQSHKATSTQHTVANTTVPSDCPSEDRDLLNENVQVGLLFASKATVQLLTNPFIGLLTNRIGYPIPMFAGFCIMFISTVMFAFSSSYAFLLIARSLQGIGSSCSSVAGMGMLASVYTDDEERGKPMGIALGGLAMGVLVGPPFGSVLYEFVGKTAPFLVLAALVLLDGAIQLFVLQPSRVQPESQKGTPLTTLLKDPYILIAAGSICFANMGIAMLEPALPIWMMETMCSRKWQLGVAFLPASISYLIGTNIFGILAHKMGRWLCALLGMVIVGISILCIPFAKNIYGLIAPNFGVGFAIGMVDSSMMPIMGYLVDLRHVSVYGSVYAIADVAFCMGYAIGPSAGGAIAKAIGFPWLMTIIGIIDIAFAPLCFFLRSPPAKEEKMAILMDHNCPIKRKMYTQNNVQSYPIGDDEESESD
# Chain of rat Oxytocin Receptor (OXT), Oxtr (gene 25342) (P70536 whole entry, looked up): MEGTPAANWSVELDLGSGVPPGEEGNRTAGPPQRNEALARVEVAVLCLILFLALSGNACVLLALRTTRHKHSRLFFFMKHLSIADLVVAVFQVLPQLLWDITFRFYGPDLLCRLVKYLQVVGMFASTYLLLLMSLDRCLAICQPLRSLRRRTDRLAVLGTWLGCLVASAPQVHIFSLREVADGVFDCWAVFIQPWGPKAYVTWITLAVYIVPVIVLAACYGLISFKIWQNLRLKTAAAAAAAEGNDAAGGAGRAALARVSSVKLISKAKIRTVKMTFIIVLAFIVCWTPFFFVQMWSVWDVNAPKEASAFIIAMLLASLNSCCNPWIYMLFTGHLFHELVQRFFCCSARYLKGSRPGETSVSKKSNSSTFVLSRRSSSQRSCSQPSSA
compound,measurement,setting,value
O=[N+]([O-])c1ccc(Oc2ccc(C(F)(F)F)cc2[N+](=O)[O-])cc1,outcome,[1],inactive
same,outcome,[2],inactive
same,outcome,[3],inactive
same,outcome,[4],inactive
same,outcome,[5],inactive
same,outcome,[6],inactive
same,outcome,[7],inactive
same,outcome,[8],inactive
same,outcome,[9],inactive
CC[N+](CC)(CC(=O)Nc1c(C)cccc1C)Cc1ccccc1,outcome,[10],inactive
C=CC(=O)OCCCCO,outcome,[1],inactive
CCCCOC(=O)[C@@H](C)Oc1ccc(Oc2ccc(C(F)(F)F)cn2)cc1,outcome,[11],inactive
NCC1(Cc2noc(=O)[nH]2)CCCCC1,outcome,[12],inactive
same,outcome,[13],inactive
CCN(CCC#N)c1ccc(N=Nc2c(Cl)cc([N+](=O)[O-])cc2Cl)cc1,outcome,[11],inactive
OCC(CO)(CO)CO,outcome,[12],inactive
CCOP(=O)(Sc1ccccc1)Sc1ccccc1,outcome,[1],inactive
O=C1OC(=O)C2C3C=CC(C3)C12 (configuration not stated),outcome,[13],inactive
CC(Oc1ccc(Oc2ncc(C(F)(F)F)cc2Cl)cc1)C(=O)O (configuration not stated),outcome,[1],inactive
same,outcome,[2],inactive
same,outcome,[3],inactive
same,outcome,[4],inactive
same,outcome,[6],inactive
same,outcome,[14],inactive
same,outcome,[15],inactive
CCCCOC(=O)C(C)Oc1ccc(Oc2ccc(C(F)(F)F)cn2)cc1 (configuration not stated),outcome,[11],inactive
CCN(CC)c1ccc(N=Nc2ccccc2)cc1,outcome,[10],inactive
